Data reported in PubChem BioAssay (NCATS).
Results filed as inconclusive are left out. Entries that show only a call come without a potency. The source made the active and inactive calls. Calls come from the whole dose curve; as a rule, active = well fitted inhibition curve with a large enough effect; inconclusive = small, poorly fitted or top-dose-only effect; inactive = no such curve, though single readings can be large or run the other way.

assay: qHTS for Inhibitors of the Aldehyde Dehydrogenase Family (ALDH1A2, ALDH1A3, ALDH2, ALDH3A1) (AID 2061307); conditions: ALDH inhibition qHTS; series mostly up to 50.3 µM; note: nearly all actives have a fitted effect of over 50% in size; for potency: test system not described further here
Potency is the fitted concentration of half-maximal effect.

| SMILES | Potency |
| --- | --- |
| COc1cc2nc(N3CCN(C)CC3)nc(N)c2cc1OC | inactive |
| CCN1C(=O)c2ccccc2S(=O)c2ccc(C(=O)NCc3cccc(C(F)(F)F)c3)cc21 (stereo not given) | inactive |
| Cc1c(P(=S)(c2ccccc2)c2ccccc2)[n+]2ccccc2n1C/C=C/c1ccc2ccccc2c1 | 3.55 µM (active) |
| Cn1nnnc1Sc1ncnc2n[nH]c(-c3ccccc3)c12 | inactive |
| COc1ccc(Nc2nc(N3CCCC3)nc(N3CCOCC3)n2)cc1 | inactive |
| O=C(N/N=C/c1ccc(Br)o1)c1ccccc1 | inactive |
| Cc1cc(NS(=O)(=O)c2ccc(NCCc3ccc(Cl)c(Cl)c3)cc2)no1 | 2.83 µM (active) |
| COCCn1cc(NC(=O)CSC(C)C)ccc1=O | inactive |
| Cc1c2c(=O)n(-c3ccccc3)[nH]c2cc(=O)n1CCCN1CCOCC1 | inactive |
| Cc1cnc(CNc2nc(-c3ccccc3Cl)nc3ccccc23)cn1 | inactive |
| COc1ccc(NC(=O)c2ccc(N3CCOCC3)nc2)cc1 | inactive |
| O=C([C@H](NS(=O)(=O)c1ccc2[nH]c(=O)ccc2c1)c1ccc(F)cc1)N(Cc1ccco1)Cc1cccs1 | 25.2 µM (active) |
| CCOc1ccc(CNC(=O)c2cnc3c(C)cccn3c2=O)cc1 | inactive |
| O=C1C(=O)N(Cc2ccccc2)c2ccccc21 | 1.79 µM (active) |
| O=C(Nc1ccccn1)c1cccs1 | inactive |
| O=C(Nc1cccc(Oc2ncccn2)c1)c1cccc(C(F)(F)F)c1 | inactive |
| CCOc1ccc(CCNC(=O)c2cc3occc3[nH]2)cc1OCC | inactive |
| COc1ccccc1CNC(=O)c1ccccc1N | inactive |
| Cc1sc(NC(=O)Cc2ccc3c(c2)OCO3)nc1-c1ccc2c(c1)CCN2C(=O)c1cncn1C | 7.94 µM (active) |
| OCCNc1nc(Nc2ccccc2O)nc(N2CCCC2)n1 | inactive |

| SMILES | Potency |
| --- | --- |
| Cc1cc(NC(=O)c2cscn2)ccc1C(=O)O | inactive |
| CCc1cccc(C)c1Nc1c(-c2ccc(N(C)C)cc2)nc2ncccn12 | inactive |
| Cc1ccc(CNC(=O)c2cc(=O)c3cc(C)ccc3o2)cc1 | inactive |
| Cc1nn(CC(=O)N2CCN(c3cccc(C(F)(F)F)c3)CC2)c(=O)c2cc3sccc3n12 | inactive |
| CN(C)Cn1c(O)c(N=NC(=O)c2cccnc2)c2ccccc21 | inactive |
| Cc1c2c(=O)n(-c3ccccc3)[nH]c2cc(=O)n1CCN1CCOCC1 | inactive |
| COC(=O)c1ccc2c(c1)CCN2C(=O)c1cnn(-c2ccccc2)c1 | inactive |
| OCC1CCN(c2ccc3cc(Br)ccc3n2)CC1 | 8.91 µM (active) |
| COc1ccc(-n2ncc3c2CCCC3NC(=O)c2cccc(C(F)(F)F)c2)cc1 (stereo not given) | 11.3 µM (active) |
| O=C1CCc2ccc(NC(=O)c3ccn(-c4ccccc4F)n3)cc2N1 | inactive |
| CC(C)(C)CNc1ncnc2ccc(-c3ccc4c(c3)OCO4)cc12 | inactive |
| N#Cc1ccc(NC(=O)Cc2csc3nc(-c4ccccc4)cn23)cc1 | 18.2 µM (active) |
| Cc1n[nH]c(C)c1-n1c2c(cc(-c3nc(-c4ccc(Cl)cc4)cs3)c1=O)C(=O)CC(C)(C)C2 | inactive |
| C[S+](=O)([O-])c1ccc(-c2nnc3ccc(C(=O)NCc4cccs4)cn23)cc1 | inactive |
| Cc1ccc(C)n1-c1sccc1C#N | 7.12 µM (active) |
| CCN1CCN(C(=S)c2ccc([N+](=O)[O-])cc2)CC1 | inactive |
| Cc1c(P(=S)(c2ccccc2)c2ccccc2)[n+]2ccccc2n1C/C=C/c1ccc(Cl)cc1 | inactive |
| Cc1ccccc1C(=O)N1CCc2cc(-c3nc(NC(=O)CC4CCOCC4)sc3C)ccc21 | 4.47 µM (active) |
| O=C(Nc1ccccc1C(=O)Nc1cccc(C(F)(F)F)c1)c1ccc(Cl)cc1 | inactive |
| c1ccc(CN2CCN(c3nccc(-c4ccncc4)n3)CC2)nc1 | inactive |
